Laboratory results: the supplement of paper PMC6522484
± gives the standard deviation of the averaged measurements.

Columns and labels:
[1] = test system: DLD1; assay: cell viability (CellTiter-Glo) relative to plate median (fraction of plate median); higher = more viable cells; settings: 5 µM; treatment time 24 h; reporter: 7TFP
Outline: (§1)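 Colorectal cancer cell lines stably carrying lentiviral TCF/Wnt firefly luciferase reporters (7TFP or TCF4/Wnt) were plated in 384-well plates and, 24 h later, given library compounds at a final 5 µM for 24 h. Firefly luciferase or CellTiterGlo luminescence was read on parallel plates with a Tecan F500 reader. Each well's signal was normalised to the plate median in webcellHTS2 (additive, without log transformation). Values are the mean of two independent replicates.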

[2] = test system: HCT116; assay: as above; settings: 5 µM; treatment time 24 h; reporter: TCF4/Wnt
Outline: as §1

[3] = test system: SW480; assay: as above; settings: 5 µM; treatment time 24 h; reporter: 7TFP
Outline: as §1

[4] = test system: DLD1; assay: TCF/Wnt firefly luciferase reporter signal relative to plate median (fraction of plate median); higher = higher Wnt reporter signal; settings: 5 µM; treatment time 24 h; reporter: 7TFP
Outline: as §1

[5] = test system: SW480; assay: as above; settings: 5 µM; treatment time 24 h; reporter: 7TFP
Outline: as §1

SMILES	cell viability [1]	cell viability [2]	cell viability [3]	TCF/Wnt firefly luciferase reporter signal [4]	TCF/Wnt firefly luciferase reporter signal [5]
CC[C@@H]1C(=O)N(C)c2cnc(Nc3ccc(C(=O)N[C@H]4CC[C@H](N5CCN(CC6CC6)CC5)CC4)cc3OC)nc2N1C(C)C [Volasertib]	1 ± 0.036	0.666 ± 0.095	1.21 ± 0.078	0.91 ± 0.17	1.06 ± 0.042
N/C(=N\C(=O)c1nc(Cl)c(N)nc1N)NCc1ccccc1	0.986 ± 0.035	0.969 ± 0.17	0.998 ± 0.031	1.07 ± 0.16	1.04 ± 0.066
CC[C@@H](C(=O)[C@@H](C)[C@@H](O)[C@H](C)CCc1ccc(C)c(O)c1C(=O)O)[C@H]1O[C@](CC)([C@H]2CC[C@](O)(CC)[C@H](C)O2)C[C@@H]1C	0.985 ± 0.013	1.03 ± 0.098	1.02 ± 0.014	1.23 ± 0.099	1.03 ± 0.12
Oc1cc(O)c2c(c1)O[C@H](c1ccc(O)c(O)c1)[C@@H](O)C2	1.03 ± 0.014	1.03 ± 0.076	1.04 ± 0.042	1.08 ± 0.014	1.15 ± 0.035
COc1ccc2c(=O)ccoc2c1	0.979 ± 0.059	0.933 ± 0.11	0.942 ± 0.0071	1.03 ± 0.021	1.05 ± 0.1
C=C(NC(=O)C(=C)NC(=O)c1csc(C2=N[C@@H]3c4csc(n4)[C@H]4NC(=O)c5csc(n5)[C@H]([C@](C)(O)[C@@H](C)O)NC(=O)[C@H]5CSC(=N5)/C(=C/C)NC(=O)[C@H]([C@@H](C)O)NC(=O)c5csc(n5)[C@]3(CC2)NC(=O)[C@H](C)NC(=O)C(=C)NC(=O)[C@H](C)NC(=O)[C@H]([C@@H](C)CC)N[C@@H]2C=Cc3c([C@H](C)O)cc(nc3[C@H]2O)C(=O)O[C@@H]4C)n1)C(N)=O	0.927 ± 0.044	1.05	0.999 ± 0.044	0.966 ± 0.18	1.05 ± 0.071
CN(C)CCCN1c2ccccc2CCc2ccc(Cl)cc21	1.04	0.984 ± 0.051	1.06 ± 0.021	1.06 ± 0.1	1.01 ± 0.055
